# Pf growth 96h: inhibits malaria parasite growth, 96 h; AID 504834; P. falciparum luciferase reporter growth, 96 h; actives 6.9% (n = 320,000); Potency, µM (series often up to 28.7 µM), without a hit: at the top dose activity change, negative = inhibition, most hits filed as inhibitors; also: % is scaled to controls: 0 for no effect and ±100 for the full control effect
#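 Two parasite generations (96 h, 37 C, 5% CO2) of compound exposure in infected erythrocytes (0.05% parasitemia, 2% hematocrit). Luciferase-reporter P. falciparum; decreased luminescence indicates inhibited growth, aimed at apicoplast-acting delayed death.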
# SARS PLP yeast: SARS-CoV PLP inhibition in yeast; AID 485353; actives 0.19% (n = 330,000); S. cerevisiae expressing SARS-CoV PLpro, growth rescue; Potency, µM (series often up to 32.9 µM), without a hit: at the highest dose activity, positive = growth rescue, actives largely listed as activators; calls by dose curve; also: 0% is about no effect; nearly all actives have a fitted effect of over 55% in size
# Pf growth 48h: inhibits P. falciparum growth in the first generation, 48 h; P. falciparum luciferase growth in erythrocytes, 48 h; Potency, µM (top dose mostly 28.7 µM), inactives show at the highest dose activity change, negative = inhibition, usual class: inhibitors; actives 5.9% (n = 310,000); AID 504832; also: % is scaled to controls: 0 for no effect and ±100 for the full control effect
#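 Luciferase-expressing parasites in RBCs, 2% Hct / 0.1% parasitemia final; RPMI 1640 + 0.5% Albumax; 37 C, 5% CO2, one generation; luminescence read-out, lower signal = inhibition.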
# NS1 function inh: inhibitors of influenza NS1 protein function | Potency, µM (titrated, usually from 46.1 µM), for inactives: at the highest dose activity, positive = more growth | actives 0.4% (n = 270,000); calls by dose curve; also: actives are rising curves; nearly all actives have a fitted effect of over 50% in size
#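 A cell-based growth assay was used: compounds that relieve NS1-induced slow growth of budding yeast raise OD600. Assay medium was yeast nitrogen base with ammonium sulphate and -URA supplement, pH 6.0, with 2% galactose.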
# Numbers without * were called inactive; i = inactive; ? = inconclusive; nt = no result shown; [ ] = remark or other dose. Shown are actives, neighbours in structure and some others; about 10% of the full set was active somewhere. Unless noted, calls follow the shape of the dose curve; as a rule, active = well fitted inhibition curve with a large enough effect; inconclusive = small, poorly fitted or top-dose-only effect, or another doubt; inactive = no such curve, though single readings can be large or run the other way. Potency is read from the fitted curve at half-maximal effect.
SMILES,Pf growth 96h,SARS PLP yeast,Pf growth 48h,NS1 function inh
CC(=O)N1C=Cc2c(c(C)c3c([nH]c4ccccc43)c2C)C1,-7%,-9%,1.9µM*,-44%
COc1ccc(NC(=O)CN(C)C(=O)c2cccc(S(=O)(=O)N3CCN(Cc4ccccc4)CC3)c2)cc1,-78%,3%,-8%,11%
Cc1cccc(NC(=O)CSc2nnnn2-c2ccc3c(c2)OCCO3)n1,?,-1%,?,-7%
Clc1cc(Cl)c(OCCCCn2cncn2)c(Cl)c1,0.29µM*,-10%,-11%,-52%
O=C(CC1N=C2c3ccccc3N=C(SCc3ccc(F)cc3)N2C1=O)NCc1ccco1 (stereo unspecified),13µM*,6%,0.74µM*,4%
CCOC(=O)c1c(C)n(-c2ccccc2)c2ccc(O)cc12,5.9µM*,1%,?,2%
O=C(Nc1ccc(CN2CCOCC2)cc1)c1ccc(-c2ccc(Br)cc2)o1,9%,-2%,1.9µM*,-4%
CCCN(CCC)CC(O)COc1ccc([N+](=O)[O-])cc1 (stereo unspecified),15µM*,10%,?,1%
Cn1c(=O)c2c(nc(SCC(=O)c3ccccc3F)n2C)n(C)c1=O,1.9µM*,1%,52%,8%
C/C(=N/N=C1/NC(=O)CC(C(=O)Nc2ccccc2)S1)c1cccs1 (stereo unspecified),9.3µM*,2%,10µM*,-6%
CCCCCc1nc2c(=O)[nH]c3ccccc3c2o1,5.2µM*,4%,?,1%
COc1cc(CNCC(O)c2ccccc2)ccc1OCc1ccc(Cl)nc1 (stereo unspecified),3.7µM*,11%,nt,8%
CCC(C)NC(=O)CCC(=O)NNc1nc2ccccc2c2nc(C)nn12 (stereo unspecified),41%,8%,-5%,-8%
Cc1cccc(NC(=O)c2ccc(Cl)c(S(=O)(=O)N3CCCCC3)c2)n1,98%,5%,57%,nt
C=CCSc1nnc(-c2nnc(SCC=C)n2CC)n1CC,12µM*,-4%,10µM*,0%
Cc1ccc(S(=O)(=O)CCC(=O)OCc2nnc(-c3ccccc3)o2)cc1,nt,-1%,nt,nt
Cc1c(C)c2c(OCC(=O)N[C@@H](C)C(=O)O)cc3c(c2oc1=O)CCC(C)(C)O3,-12%,-2%,-7%,3%
COc1ccnc2c1c(=O)n(Cc1ccc(Cl)cc1Cl)c(=O)n2C,?,-72%,?,-105%
CCCN1Cc2cccc(C(=O)NC(CC(=O)OCC)c3ccc(C)cc3)c2C1=O (stereo unspecified),0%,-4%,?,nt
O=[N+]([O-])c1ccc(NNS(=O)(=O)c2cc(Cl)ccc2Cl)nc1,?,-1%,?,-14%
CCCN(CC1CC1)C(=S)NC(=O)c1cc(Br)ccc1Cl,?,5%,13µM*,nt
CC1CC1C(=O)Nc1ccc(-c2ccccc2)cc1 (stereo unspecified),13µM*,-30%,-12%,-7%
O=C(CN1CCCCC1CO)c1ccc(OC(F)F)cc1 (stereo unspecified),15%,-6%,-9%,nt
COc1ccc(C(=O)O[C@H]2CC[C@@]3(C)[C@H]4CC[C@H]5[C@]3(C[C@]3(O)[C@H]6CN7C[C@H](C)CC[C@H]7[C@](C)(O)[C@]6(O)[C@H](O)C[C@]53O)O[C@]24O)cc1OC,nt,nt,nt,-8%
CC1CCN(CC(O)COCCOc2ccc(Br)cc2)CC1 (stereo unspecified),?,-7%,?,-6%
SMILES,Pf growth 96h,SARS PLP yeast,Pf growth 48h,NS1 function inh
FC(F)(F)c1ccc(/C=N/NC(=S)NC2CCCCC2)cc1,3.3µM*,0%,?,nt
CCOC(=O)c1c(NC(C)=O)sc2c1CCN(Cc1ccccc1)C2,?,-2%,43%,-5%
Cc1ccc(Oc2nc(CN3CCOCC3)nc3sc4c(c23)CCC(C)C4)cc1C (stereo unspecified),?,-89%,12µM*,-3%
CC(=O)CCc1ccc(OCC(O)CNCCOc2ccc(C)cc2)cc1 (stereo unspecified),-4%,1%,-16%,6%
CC(C)n1c(SCc2ccc(Cl)cc2)nc2c1c(=O)[nH]c(=O)n2C,12µM*,6%,nt,1%
O=C(NC1(C(=O)NC2CCCC2)CCCCC1)c1ccc2c(c1)OCO2,9.3µM*,1%,-17%,-10%
O=C(NCc1cccc(Cl)c1)NCc1cccc(Cl)c1,50%,13%,-11%,-10%
CCc1ccc(NC(=O)COC(=O)C2(c3ccc(Cl)cc3)CCCC2)cc1,15µM*,5%,-15%,-3%
CC(C)C[C@@]12C(=O)N(c3ccc(Br)cc3)C(=O)N1[C@H](c1ccc(Br)cc1)[C@@H]1C(=O)N(C(C)(C)C)C(=O)[C@@H]12,?,5%,-40%,19%
CCN1CCN(c2cc(C)c3cc(NC(=O)c4ccc(Br)o4)ccc3n2)CC1,25%,-3%,2.3µM*,-2%
COc1ccc(NC(=O)COc2ccc(S(=O)(=O)N3CCOCC3)cc2C)cc1OC,?,-2%,-3%,9%
CCn1ncc(CN2CCC(Oc3cc(C(=O)NC4CC4)ccc3OC)CC2)c1C,1µM*,-2%,-3%,7%
CCCCCCCCCCCCCCCCCC[N+](C)(C)CCC[Si](OC)(OC)OC,-2%,nt,-12%,nt
Oc1ccc(Br)cc1Cn1nnc2ccccc21,-7%,-7%,?,-25%
CC(C)C[C@@H]1NC(=O)[C@H](Cc2ccccc2)N(C)C(=O)[C@H](C)NC(=O)c2ccccc2NC(=O)[C@H](Cc2ccc(O)cc2)N(C)C1=O,?,1%,3.7µM*,14%
Clc1ccc(CN2CCC(c3nc4ccc(Cl)cc4[nH]3)CC2)cc1,?,2%,10µM*,-32%
COc1ccc(N2C(=O)CN(Cc3cc(OC)c(OC)c(OC)c3)C2=S)cc1,10%,-1%,?,nt
O=C(CN1C(=O)NC(Cc2ccccc2)C1=O)Nc1ccc(OC(F)F)cc1 (stereo unspecified),13µM*,-9%,7%,nt
O=C(NCCC(=O)N(CCc1ccccc1)Cc1ccccc1)c1ccc(Br)cc1,13µM*,nt,?,nt
CC[n+]1ccc(/C=C/c2ccc(N(C)C)cc2)c2ccccc21,10%,-5%,0.59µM*,-70%
CCC1(C)Cc2c(sc3nc(SCC(=O)O)[nH]c(=O)c23)CO1 (stereo unspecified),8.3µM*,1%,19%,10%
Cc1ccc(-n2c(C)cc(C3N=C(N)Nc4nc5ccccc5n43)c2C)c(C)c1 (stereo unspecified),-25%,1%,8.3µM*,-18%
CCOC(=O)C1CCN(C(=O)CCCn2nc(C)c3c(C)n(-c4ccc(C)cc4)nc3c2=O)CC1,?,4%,?,14%
Cc1ccc(C2c3[nH]c4ccccc4c3C[C@H]3C(=O)N(c4ccccc4C(=O)N4CCC[C@H]4C(=O)O)C(=O)N23)cc1 (stereo partly specified),10µM*,6%,?,15%
